Compounds with a hit are over-represented: about 21% of the library has one in this group of screens.
Pf growth 96h: P. falciparum growth inhibition at 96 hour, primary screen for plastid delayed-death inhibitors. P. falciparum luciferase reporter growth, 96 h. Potency, µM (titrated, usually from 28.7 µM), actives largely listed as inhibitors. 320,000 tested, 6.9% active
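Compounds incubated with erythrocytes infected by luciferase-expressing P. falciparum (2% hematocrit, 0.05% parasitemia final) for 96 hours, 37 C in 5% CO2. Growth inhibition scored as decreased luciferase luminescence.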
Sm TGR block: S. mansoni TGR enzyme inhibition | Q962Y6 | purified TGR, DTNB reduction, TNB absorbance 405 nm | Potency, µM (series often up to 114 µM), usual class: inhibitors | 360,000 tested, 3% active | AID 485364; also: nearly all actives have a fitted effect of over 60% in size
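TGR 20 nM + NADPH 100 uM (dispensed conc.), cpd preinc 15 min RT; start with NADPH (500 uM addition) then DTNB (15 mM addition). Kinetic TNB absorbance, 405 nm filter. Four-parameter Hill fit across titration.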
Cycloheximide cs: counter-screen hit for Shiga toxin inhibitors, cycloheximide; cell reporter, cycloheximide protein synthesis inhibition counterscreen; max response, %; 300,000 tested, 12% active; in the data active = max response mostly above about 13%, no sharp cut-off; inactive = mostly below about 14%; also: read at 38.3 µM for the half of the compounds with a filed dose
NS1 inh: inhibitors of influenza NS1 protein function; Potency, µM (highest dose often 46.1 µM); 270,000 tested, 0.4% active; calls by dose curve; also: actives are rising curves; nearly all actives have a fitted effect of over 50% in size
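Growth recovery, yeast-based: influenza A NS1 expressed in S. cerevisiae causes slow growth, and suppressors are detected by OD600. The parent strain without NS1 is used as positive control.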
Shiga toxin inh: Shiga toxin inhibition. inhibition, % at 38.7 µM. AID 2315. Vero cells, Shiga toxin protein synthesis inhibition reporter. 290,000 tested, 9.2% active; in the data active = inhibition mostly above about 28%, no sharp cut-off; inactive = mostly below about 43%
Pf growth 48h: inhibits P. falciparum growth in the first generation, 48 h; P. falciparum luciferase growth in erythrocytes, 48 h; Potency, µM (top dose mostly 28.7 µM), usual class: inhibitors; 310,000 tested, 5.9% active; AID 504832
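Growth was read as firefly luciferase luminescence after a 48 h, 37 C, 5% CO2 exposure of compounds to reporter-bearing P. falciparum cultures (0.1% parasitemia, 2% hematocrit final) in Albumax-supplemented RPMI 1640.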
Hits are given with their value; - = inactive; ? = inconclusive; . = no result given; + = active, no number; [ ] = another dose, or the depositor's remark. Unless noted, calls follow the shape of the dose curve; as a rule, active = well fitted curve in the direction sought with a large enough effect; inconclusive = small, poorly fitted or top-dose-only effect, or another doubt; inactive = no such curve, though single readings can be large; an effect the other way counts as inactive or inconclusive.

SMILES	Pf growth 96h	Sm TGR block	Cycloheximide cs	NS1 inh	Shiga toxin inh	Pf growth 48h
CSC1=NSC2=NC(=O)/C(=C/c3coc4ccc(O)cc4c3=O)C(=N)N12	-	?	-	-	-	-
COC(=O)c1ccc(-c2ccc(C(c3c(C)[nH][nH]c3=O)c3c(C)[nH][nH]c3=O)o2)cc1	-	8.9µM	-	.	-	-
NC(=O)C1CCN(C(=O)N2c3ccccc3Sc3ccccc32)CC1	-[5.75 µM]	-	-	-	-	?
CCOc1[nH]n(-c2ccccc2)c(=O)c1C=NCC(=O)OC	-	-	-	.	-	?
COc1ccccc1Nc1nc(-c2ccc3c(c2)NC(=O)CO3)cs1	-	-	20	-	-	-
Cc1cc(NC(=O)C2CC(c3ccc(F)cc3)=NO2)no1 (stereo not drawn)	5.2µM	-	-	-	-	.
COCCNC(=O)CSc1nc2ccc(N3CCOCC3)cc2c(=O)n1CCc1ccccc1	-	-	14	-	+	-
COc1ccc(OCc2cc(C(=O)NCC3CCCCO3)no2)c(Cl)c1 (stereo not drawn)	-	-	46	-	74	-
Cc1ccc(C)c(CN2C(=O)c3ccccc3S(=O)(=O)c3ccc(C(=O)Nc4cc(F)ccc4F)cc32)c1	.	-	.	.	.	.
COc1ccccc1C(CNC(=O)CNC(=O)c1ccccc1Cl)N1CCCC1 (stereo not drawn)	-	-	.	.	.	-
COCCC(=O)N1CCC(Oc2ccc(C(=O)N(C)CCCC3CCCC3)cc2)CC1	?	-	26.1	-	56.8	?
O=C(N1CCN(Cc2ccccc2)CC1)C(Cl)(Cl)Cl	-	-	-	-	-	10.4µM
COc1ccc(C(=O)c2ccccc2)cc1	?	-	31	.	-	-
CN(C)/C=N/C(=S)Nc1ccc(Br)cc1F	?	-	48.9	-	52.3	.
CCN1CCN(Cc2ccc(NC(=O)c3cc(NC(=O)c4cnnc5ccccc45)cc(OC)c3)cc2C(F)(F)F)CC1	2.9µM	-	-	-	-	2.3µM
C/C(=N\NC(=O)c1c(Cl)cnn1C)c1cccc(NC(=O)c2ccc(C)cc2)c1	-	-	21	-	109	-
O=C(CSc1nnnn1Cc1ccccc1)NCC(=O)c1ccccc1	-	50µM	-	-	-	-
CCN(CC)c1ccc(S(=O)(=O)N2CCOCC2)cc1NC(=O)COC(=O)/C=C/c1ccc(C)o1	-	32µM	.	.	.	?
CCOC(=O)c1c(C)[nH]c(N=Nc2ccccc2)c1C	-	-	54.5	-	82.0	.
CCOc1ncccc1C(=O)Nc1cc(S(=O)(=O)N2CCCCC2)ccc1C	9.28µM	-	.	.	.	11.7µM
CCCCOc1ccc(C2=CSC3=NCCN23)cc1[N+](=O)[O-]	-	-	-	-	-	?
CC1CN=C(N(C(=S)Nc2ccccc2)c2cccc(C(F)(F)F)c2)S1 (stereo not drawn)	-	-	14.5	-	-	-
CC(C)=C1SC(N2CCN(Cc3ccccc3)CC2)=NC1=O	-	-	22.6	-	-	?
O=C(/C=C/c1ccccc1)OCN1C(=O)c2ccccc2C1=O	-	-	-	-	-	-
O=C(Cc1ccc2c(c1)CCCC2)Nc1ccc2ccccc2c1	-	-	43	-	+	-
SMILES	Pf growth 96h	Sm TGR block	Cycloheximide cs	NS1 inh	Shiga toxin inh	Pf growth 48h
Cc1cccc(-c2nc(SCC(=O)NCC3CCCO3)c3c(=O)n(C)c(=O)n(C)c3n2)c1 (stereo not drawn)	.	-	.	.	.	.
COc1cccc(N(C(=O)Cn2nnc(-c3cccs3)n2)C(C(=O)NC2CCCCC2)c2ccncc2)c1 (stereo not drawn)	?	-	-	-	-	-
CC(C)CCNC(=O)c1cc(-c2ccco2)nc2ccccc12	.	39.8µM	-	-	-	-
COC(=O)c1c(C)[nH]c(C(C)=O)c1C	-	-	-	-	-	-
CCOc1ccccc1Cn1c(=O)sc2ccccc21	?	.	-	-	-	-
Cc1ccc(C)c(NC(=O)CN(C)C(=O)c2ccc(S(=O)(=O)N3CCCCCC3)cc2)c1	-	-	.	.	.	?
